This is an account of results in paper PMC4081100, “A DNA-binding-site landscape and regulatory network analysis for NAC transcription factors in Arabidopsis thaliana”.

Assay in all cases: universal protein binding microarray (PBM); transcription factors of Arabidopsis thaliana; high values mean tight binding
What all share (details): protein: recombinant; tags: GST; chain copies: 2; dsDNA, one strand shown

For experiment [1], the target named is T1, GST-ANAC092(1-176) (Arabidopsis thaliana, UniProt Q9FKA0 1-176).
T1 sequence: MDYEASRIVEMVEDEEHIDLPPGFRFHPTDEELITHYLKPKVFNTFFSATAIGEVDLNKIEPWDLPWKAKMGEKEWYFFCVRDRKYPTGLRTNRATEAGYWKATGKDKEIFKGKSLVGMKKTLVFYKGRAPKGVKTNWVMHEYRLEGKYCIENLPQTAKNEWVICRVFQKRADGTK
The procedure, abridged: (§1)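 Binding is expressed as the normalised enrichment score (E-score). Proteins carrying a GST tag, whether NAC-domain, full-length or DNA-binding-domain forms, were induced in cells, and zinc acetate was added for zinc-finger proteins. After purification on glutathione–Sepharose 4B and quantification by A280 or anti-GST western blot, each was applied in duplicate at 200 to 500 nM final to custom all-10-mer Agilent 4 × 180K arrays made double-stranded by primer extension. Gapped and ungapped 8-mers were scored.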

Experiment [2] has as its target T2, GST-ANAC019 NAC domain (Arabidopsis thaliana, UniProt Q9C932 14-162).
T2 sequence: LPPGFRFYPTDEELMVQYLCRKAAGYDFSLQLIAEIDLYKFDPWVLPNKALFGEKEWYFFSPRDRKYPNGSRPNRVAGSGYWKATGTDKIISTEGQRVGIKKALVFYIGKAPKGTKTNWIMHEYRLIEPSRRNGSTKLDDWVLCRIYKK
The procedure, abridged: as §1

The target in experiment [3] is T3, GST-ANAC055(1-171) (Arabidopsis thaliana, UniProt Q9LDY8 1-171).
T3 sequence: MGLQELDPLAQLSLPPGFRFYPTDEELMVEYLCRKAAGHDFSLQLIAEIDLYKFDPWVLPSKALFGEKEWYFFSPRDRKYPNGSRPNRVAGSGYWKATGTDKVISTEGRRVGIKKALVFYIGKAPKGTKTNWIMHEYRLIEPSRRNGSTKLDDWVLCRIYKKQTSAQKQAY
In a few lines:
as §1

Experiment [4] concerns the target T4, GST-ATAF1 NAC domain (Arabidopsis thaliana, UniProt Q39013 7-158).
T4 sequence: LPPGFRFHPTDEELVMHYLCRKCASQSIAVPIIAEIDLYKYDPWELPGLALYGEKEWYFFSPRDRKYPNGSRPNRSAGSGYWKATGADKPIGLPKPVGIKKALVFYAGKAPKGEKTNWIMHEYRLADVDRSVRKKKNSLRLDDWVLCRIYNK
The procedure, abridged:
as §1

Experiment [5] deals with T5, GST-ANAC092(1-285) full length (Arabidopsis thaliana, UniProt Q9FKA0 1-285).
T5 sequence: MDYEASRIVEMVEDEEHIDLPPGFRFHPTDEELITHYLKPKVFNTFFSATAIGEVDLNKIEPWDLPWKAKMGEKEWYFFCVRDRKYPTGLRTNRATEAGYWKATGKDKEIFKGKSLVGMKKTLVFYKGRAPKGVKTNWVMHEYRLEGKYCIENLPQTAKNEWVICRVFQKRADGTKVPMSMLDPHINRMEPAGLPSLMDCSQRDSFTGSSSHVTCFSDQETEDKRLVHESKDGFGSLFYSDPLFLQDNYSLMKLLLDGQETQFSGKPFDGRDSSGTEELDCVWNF
The procedure, abridged: as §1

The target in experiment [6] is T6, GST-NAP(1-166) (Arabidopsis thaliana, UniProt O49255 1-166).
T6 sequence: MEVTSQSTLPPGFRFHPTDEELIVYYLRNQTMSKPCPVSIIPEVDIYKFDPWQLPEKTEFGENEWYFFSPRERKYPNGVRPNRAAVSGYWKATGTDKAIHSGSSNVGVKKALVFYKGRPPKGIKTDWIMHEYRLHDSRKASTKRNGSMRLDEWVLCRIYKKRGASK
The procedure, abridged:
as §1

Experiment [7] concerns the target T7, GST-NST2(1-184) (Arabidopsis thaliana, UniProt Q9M274 1-184).
T7 sequence: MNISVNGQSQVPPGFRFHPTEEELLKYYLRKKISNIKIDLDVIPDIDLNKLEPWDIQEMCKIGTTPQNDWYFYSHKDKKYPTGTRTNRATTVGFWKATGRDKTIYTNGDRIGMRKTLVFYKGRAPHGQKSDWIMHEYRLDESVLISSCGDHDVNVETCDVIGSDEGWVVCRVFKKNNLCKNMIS
The procedure, abridged:
as §1

In experiment [8] the target is T8, GST-NTL8 NAC domain (Arabidopsis thaliana, UniProt Q9XIN7 14-156).
T8 sequence: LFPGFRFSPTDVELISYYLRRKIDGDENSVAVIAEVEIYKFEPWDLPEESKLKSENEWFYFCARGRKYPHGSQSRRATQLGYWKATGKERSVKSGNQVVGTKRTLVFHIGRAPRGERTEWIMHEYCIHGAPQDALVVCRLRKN
In a few lines:
as §1

For experiment [9], the target named is T9, GST-SND1(1-203) (Arabidopsis thaliana, UniProt Q9LPI7 1-203).
T9 sequence: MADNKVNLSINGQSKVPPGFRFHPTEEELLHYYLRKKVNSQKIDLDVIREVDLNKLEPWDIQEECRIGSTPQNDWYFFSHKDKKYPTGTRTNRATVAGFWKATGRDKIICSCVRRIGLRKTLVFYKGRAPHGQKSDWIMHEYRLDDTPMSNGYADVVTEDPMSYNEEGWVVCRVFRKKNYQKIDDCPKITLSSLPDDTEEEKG
In a few lines: as §1

The target of experiment [10] is T10, GST-VND3 NAC domain (Arabidopsis thaliana, UniProt Q9FH59 12-162).
T10 sequence: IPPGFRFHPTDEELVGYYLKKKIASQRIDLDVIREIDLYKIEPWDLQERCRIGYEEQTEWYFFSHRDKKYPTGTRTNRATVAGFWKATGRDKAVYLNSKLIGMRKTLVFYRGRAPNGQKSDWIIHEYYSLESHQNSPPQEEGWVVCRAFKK
The procedure, abridged: as §1

The target in experiment [11] is T11, GST-VND7 NAC domain (Arabidopsis thaliana, UniProt Q9C8W9 9-158).
T11 sequence: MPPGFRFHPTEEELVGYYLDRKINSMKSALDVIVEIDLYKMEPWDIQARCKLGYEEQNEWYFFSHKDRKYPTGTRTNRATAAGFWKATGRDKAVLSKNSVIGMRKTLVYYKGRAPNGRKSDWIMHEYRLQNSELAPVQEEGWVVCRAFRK
The procedure, abridged:
as §1

As to CACGTTAC, the binding signal is 0.467 E-score in experiment [1]; 0.241 E-score in [2]; 0.293 E-score in experiment [3]; 0.287 E-score in experiment [4]; 0.476 E-score in [5]; 0.221 E-score in experiment [6]. Moreover, the binding signal in [7] worked out at 0.328 E-score; in experiment [8], 0.0995 E-score; in experiment [9], 0.432 E-score; in experiment [10], 0.319 E-score; in experiment [11], 0.275 E-score.
As for CACGGAAC, the binding signal in [1] came out at 0.397 E-score; in [2], 0.48 E-score; in experiment [3], 0.466 E-score; in experiment [4] it was 0.397 E-score; in experiment [5], 0.425 E-score; in experiment [6], 0.414 E-score. For the same sequence, the binding signal in experiment [7] worked out at 0.175 E-score; in [8], 0.127 E-score; in experiment [9], 0.0702 E-score; in experiment [10], 0.446 E-score; in experiment [11] it was 0.478 E-score.
ACGGAACC: the binding signal in experiment [1] was found to be 0.361 E-score; in [2], 0.454 E-score; in experiment [3], 0.446 E-score; in [4], 0.38 E-score; in experiment [5], 0.4 E-score; in experiment [6], 0.461 E-score. Besides, the binding signal in experiment [7] was found to be 0.12 E-score; in experiment [8], 0.172 E-score; in experiment [9], 0.235 E-score; in [10], 0.382 E-score; in experiment [11] it was 0.435 E-score.
TGCGTAAA: the binding signal turned out to be 0.396 E-score in experiment [1]; 0.205 E-score in experiment [2]; 0.131 E-score in experiment [3]; 0.216 E-score in [4]; 0.386 E-score in experiment [5]; 0.162 E-score in experiment [6]. The binding signal was 0.291 E-score in [7]; 0.0652 E-score in experiment [8]; 0.447 E-score in experiment [9]; 0.26 E-score in experiment [10]; 0.244 E-score in [11].
Take ACGCAACG: the binding signal stood at 0.46 E-score in [1]; 0.327 E-score in experiment [2]; 0.23 E-score in experiment [3]; 0.27 E-score in experiment [4]; 0.463 E-score in [5]; 0.387 E-score in [6]. In addition, the binding signal in experiment [7] turned out to be 0.3 E-score; in [8], 0.113 E-score; in [9], 0.461 E-score; in experiment [10] it was 0.278 E-score; in [11], 0.316 E-score.
ATTGCGTA: the binding signal in [1] amounted to 0.482 E-score; in experiment [2], 0.375 E-score; in experiment [3] it was 0.333 E-score; in experiment [4] it was 0.32 E-score; in experiment [5], 0.485 E-score; in experiment [6], 0.423 E-score. The binding signal turned out to be 0.409 E-score in [7]; 0.0931 E-score in experiment [8]; 0.491 E-score in experiment [9]; 0.444 E-score in experiment [10]; 0.453 E-score in experiment [11].
For AGACGTAA, the binding signal came to 0.425 E-score in experiment [1]; 0.453 E-score in experiment [2]; 0.389 E-score in experiment [3]; 0.437 E-score in experiment [4]; 0.424 E-score in experiment [5]; 0.456 E-score in [6]. The binding signal came out at 0.282 E-score in [7]; 0.139 E-score in experiment [8]; 0.408 E-score in experiment [9]; 0.42 E-score in experiment [10]; 0.42 E-score in experiment [11].
In the case of ATGCGTGC, the binding signal in experiment [1] came out at 0.429 E-score; in [2], 0.276 E-score; in experiment [3], 0.217 E-score; in experiment [4] it was 0.21 E-score; in [5], 0.452 E-score; in [6], 0.273 E-score. Moreover, the binding signal in experiment [7] is 0.221 E-score; in [9], 0.292 E-score; in experiment [10], 0.191 E-score; in experiment [11], 0.138 E-score.
Regarding ACGGCACT, the binding signal in experiment [1] stood at 0.331 E-score; in [2] it was 0.467 E-score; in experiment [3], 0.449 E-score; in experiment [4] it was 0.454 E-score; in experiment [5], 0.393 E-score; in experiment [6] it was 0.425 E-score. Also, the binding signal in experiment [7] is 0.187 E-score; in experiment [8], 0.0691 E-score; in [9], 0.174 E-score; in experiment [10], 0.402 E-score; in experiment [11], 0.453 E-score.
Regarding ACGTTACC, the binding signal in experiment [1] is 0.458 E-score; in experiment [2], 0.263 E-score; in experiment [3], 0.197 E-score; in [4] it was 0.195 E-score; in experiment [5], 0.467 E-score; in experiment [6], 0.218 E-score. Besides, the binding signal in experiment [7] is 0.331 E-score; in experiment [8] it was 0.384 E-score; in experiment [9] it was 0.462 E-score; in experiment [10], 0.249 E-score; in [11] it was 0.176 E-score.
With ATACGGAA, the binding signal in experiment [1] stood at 0.33 E-score; in experiment [2], 0.436 E-score; in experiment [3], 0.394 E-score; in experiment [4], 0.332 E-score; in experiment [5], 0.399 E-score; in experiment [6], 0.372 E-score. The binding signal in [7] was 0.223 E-score; in experiment [8], 0.0989 E-score; in experiment [9] it was 0.219 E-score; in experiment [10], 0.371 E-score; in experiment [11], 0.38 E-score.
Take GCCGTGTA: the binding signal in [1] turned out to be 0.341 E-score; in experiment [2], 0.44 E-score; in [3] it was 0.345 E-score; in [4], 0.314 E-score; in experiment [5], 0.402 E-score; in experiment [6] it was 0.235 E-score. Besides, the binding signal turned out to be 0.0515 E-score in experiment [7], 0.0913 E-score in [9], 0.347 E-score in experiment [10] and 0.351 E-score in experiment [11].
On to GACACGCA, for which the binding signal turned out to be 0.43 E-score in [1]; 0.358 E-score in experiment [2]; 0.275 E-score in experiment [3]; 0.304 E-score in [4]; 0.455 E-score in experiment [5]; 0.283 E-score in experiment [6]. Moreover, the binding signal is 0.0949 E-score in experiment [7]; 0.0711 E-score in experiment [8]; 0.242 E-score in [9]; 0.208 E-score in experiment [10]; 0.318 E-score in [11].
